# Screening data from PubChem.
# BJeLR viability = BJeLR cell viability loss; inhibition, % (concentration not given with the values); BJeLR (HRASV12) viability, CellTiter-Glo ATP luminescence, 48 h; 0.17% of 300,000 active; in the data active = inhibition above about 50%
# SARS 3CLpro inh = SARS-CoV 3CLpro protease inhibition | AID 1706 | 0.14% of 290,000 active | P0C6X7 | recombinant SARS-CoV 3CLpro, quenched FRET peptide cleavage | inhibition, % at 6 µM; in the data active = inhibition above about 12%
# PfHsp40 rescue = rescue of PfHsp40-mediated yeast toxicity. growth rescue, % at 12.5 µM. 0.68% of 340,000 active. S. cerevisiae expressing PfHsp40, growth rescue, ATP luminescence. AID 504582; in the data active = growth rescue above about 28%, passing the limit was not always enough;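 also: yeast W303a lacking pdr1 and pdr3 grown in galactose medium; growth measured after three days at 30 °C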
# Sa RN4220 lethal = S. aureus RN4220 growth inhibition | OD600, 16 h | inhibition, % (concentration not given with the values) | 0.33% of 330,000 active; in the data active = inhibition above about 85%;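 also: plate controls were untreated cells for no effect and reference antibiotic for full effect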
# Sa ugtP lethal = compounds lethal to S. aureus RN4220 ugtP deletion mutant | OD600 growth, 16 h | 0.54% of 330,000 active | growth inhibition, % (test concentration not listed); in the data active = growth inhibition above about 68%;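 also: plate controls were untreated wells for no effect and antibiotic for full effect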
# * = called active by the depositor; . = not tested or not shown. This is a sample that favours compounds with a hit; in the whole collection about 1.3% have one here.
SMILES,BJeLR viability,SARS 3CLpro inh,PfHsp40 rescue,Sa RN4220 lethal,Sa ugtP lethal
O=C(Nc1nnc(-c2ccc3c(c2)OCCO3)o1)c1ccc(Cc2ccccc2)cc1,9,-2,0,99*,100*
COc1ccc(C2=NN(C(=O)C(O)c3ccccc3)C(O)(C(F)(F)F)C2)cc1 (stereo unspecified),-1,-5,-1,5,-3
COC(=O)c1c(C)cc(O)c(C=O)c1O,-3,.,-1,.,.
O=C(Nc1nnc(-c2ccccc2)s1)c1ccccc1O,11,2,-1,91*,94*
Cn1/c(=N/N=C/c2ccc(Cl)c([N+](=O)[O-])c2)sc2ccccc21,-5,6,-1,.,.
Cc1ccc(-c2cc(-c3ccc(C)cc3)[n+](-c3ccc(C(=O)[O-])cc3)c(-c3ccc(C)cc3)c2)cc1,78*,.,2,.,.
COC(=O)c1cc2c(ccn2-c2ccc(F)cc2)n1CC(C)C,0,-3,1,9,74
Cc1ccc(C(c2cc(Cl)c3cccnc3c2O)N2CCN(C)CC2)cc1 (stereo unspecified),4,9,61*,.,.
O=C(Nc1nnc(-c2cccs2)o1)c1cccc(Oc2ccccc2)c1,.,8,500*,99*,100*
NNC(=O)CN1C(c2ccc(Cl)cc2)=Nc2ccc(Br)cc2C1c1ccccc1 (stereo unspecified),-19,8,0,-2,-4
Cc1ccc(SCC(O)=C(C#N)c2nc3ccccc3s2)cc1,.,.,.,97*,92*
O=C(NC(=S)NNC(=O)[C@H]1C[C@@H]1c1ccccc1)c1cccc(F)c1,5,2,49*,36,14
CC(C)(C)OC(=O)C[C@@H]1C/C=C\C[C@H](CC(=O)N(CCO)Cc2ccccc2)C(=O)N2CCC[C@H]2COC1=O,.,.,0,.,.
CC(=O)Nc1ccc2nc(NC(=O)c3ccco3)sc2c1,7,0,0,5,0
C=CC[C@@H](Cc1ccc(F)cc1)C(=O)OC[C@@H]1CCCN1C(=O)[C@H](CC=C)CC(=O)N(CCO)Cc1ccccc1,.,.,37*,.,.
COc1ccc(OC)c(C(c2c(O)c3ccccc3oc2=O)c2c(C)n(C)n(-c3ccccc3)c2=O)c1 (stereo unspecified),-10,0,46*,1,2
CC(=O)NC(c1ccc(C)cc1)c1cc(Cl)c2cccnc2c1O (stereo unspecified),12,1,-1,.,.
CC(C)c1ccc(-n2c(O)c(/C=N/NC(=O)c3ccccc3O)c(=O)[nH]c2=S)cc1,1,7,-1,88,10*
CN(C)CCn1nnnc1SCC1=C(C(=O)O)N2C(=O)[C@@H](NC(=O)Cc3csc(N)n3)[C@H]2SC1,.,.,-1,.,.
CC1CCN(S(=O)(=O)c2ccc(C(=O)NNC(=O)C3CC3)cc2)CC1,2,9,124*,-1,-9
CN(N=Cc1cc(Cl)cc(Cl)c1O)C(=S)NC(C)(C)C,.,.,.,100*,100*
CCCN1C(=O)/C(=C/c2ccc3c(c2)OCO3)NC1=S,2,-1,0,1,3
COc1ccc(Nc2nc(-c3cccs3)nc3ccccc23)cc1,-4,1,3,11,95*
CC12CCC(C(=O)Nc3nc4ccccc4s3)(OC1=O)C2(C)C (stereo unspecified),3,4,1,3,7
CN(C)C(=S)Nc1ccc(S(=O)(=O)N2CCCCC2)cc1,-5,0,0,1,4
SMILES,BJeLR viability,SARS 3CLpro inh,PfHsp40 rescue,Sa RN4220 lethal,Sa ugtP lethal
Cc1ccc(S(=O)(=O)Cc2ccc(C(=O)N3CCN(c4cccc(C)c4C)CC3)o2)cc1,40,0,41*,18,-3
O=C(CSc1n[nH]c(C2CCCC2)n1)NC1CCCC1,2,-1,1,-3,2
CCOC(=O)c1c(-c2ccccc2)oc2ccc(OC)cc12,3,3,-1,-3,90*
NS(=O)(=O)OCC(Cc1ccccc1)N1C(=O)c2ccccc2C1=O (stereo unspecified),-3,-3,75*,8,3
CC(NNC(=S)N1CCN(c2ccccn2)CC1)c1nccc2ccccc12 (stereo unspecified),.,.,149*,.,.
CCOC(=O)c1c(C)[nH]c(C)c1C(=O)COC(=O)c1ccc([N+](=O)[O-])s1,.,.,6,3,-4
CCOC(=O)N1CCN(S(=O)(=O)c2ccc(C(=O)NNc3nc4cc(C)cc(C)c4s3)cc2)CC1,11,5,323*,.,.
Cc1ccc2nc(-c3ccncc3)c(Nc3ccccc3)n2c1,-10,0,-1,2,-4
COC(=O)c1nn(-c2ccccc2)c(Sc2ccccc2)c1C=NO,.,.,.,16,76
Cn1c(SCC(=O)Nc2ccc(N3CCOCC3)cc2)nnc1-c1ccccc1F,4,-4,0,0,12
Cc1cc(C)nc(Nc2n[nH]c(COc3cccc4ccccc34)n2)n1,-2,-2,-1,.,.
CNC[C@@H](CC1CCCCC1)NC[C@H](CC(C)C)NCCc1cccc(C(F)(F)F)c1,54*,6,-1,.,.
CCCCOC(=O)c1ccc(NC(=S)N2CCN(c3ncc4c(=O)c(C(=O)O)cn(CC)c4n3)CC2)cc1,1,-1,0,101*,100*
CCOC(=O)c1ccc(NC(=O)CC2OCCN(CC)C2=O)cc1 (stereo unspecified),-9,0,53*,7,5
O=C(c1cc(-c2ccccc2)n[nH]1)N1CCN(S(=O)(=O)c2ccccc2)CC1,-11,-2,30*,-1,-13
O=C(Nc1ccc(Cl)cc1F)c1ccc(-n2cncn2)cc1,.,.,0,3,1
O=C(Nc1nnc(-c2ccc(F)cc2)o1)c1cc(Cl)sc1Cl,-14,1,-1,100*,99*
Cc1c(N2C(=O)C3C4C=CC(C5CC45)C3C2=O)c(=O)n(-c2ccccc2)n1C (stereo unspecified),-5,-2,-1,1,4
COc1ccccc1N1CCN(C(=O)c2cc3c(=O)n4cccc(C)c4nc3s2)CC1,-1,7,-1,-1,2
O=C(CSc1nccc(-c2cccs2)n1)Nc1cccc(Cl)c1,10,0,0,15,14
COc1ccc(-c2cc(-c3c(O)c(OC)c4occc4c3OC)[nH]n2)cc1OC,5,6,31*,10,-8
O=C(CSc1ccccn1)N1CCc2ccccc21,10,2,72*,5,18
c1ccc(N=Nc2ccc3cccccc2-3)cc1,0,.,7,15,95*
Cc1nc(-n2nnc3cc(C)c(C)cc32)c2c3c(sc2n1)CCCC3,-3,0,0,2,-5
O=C(N/N=C/c1cc(Cl)ccc1O)c1ccccc1Br,7,0,108*,.,.
